# Rows were chosen to be rich in hits. Some 1.6% of all compounds tested hit in one or more screens of this group.
# p53ts 39C kill – qHTS Screen for Compounds that Selectively Target Cancer Cells with p53 Mutations: Cytotoxicity of p53ts Cells at the Nonpermissive Temperature; H1299-p53A138V viability at 39C, ATP luminescence, 24 h; Potency, µM (top dose mostly 46.1 µM), inactives show at the highest dose activity change, negative = cell killing, usual class: cytotoxic; actives 1.5% (n = 130,000); AID 902, 2007; note: % is set by controls: 0 for no effect and ±100 for the full control effect; nearly all actives have a fitted effect of over 55% in size
# p53ts 32C tox – qHTS Screen for Compounds that Selectively Target Cancer Cells with p53 Mutations: Cytotoxicity of p53ts Cells at the Permissive Temperature; H1299-p53A138V at 32C, ATP luminescence viability, 24 h; AID 924, 2007; Potency, µM (series often up to 46.1 µM), inactives show top-dose activity change, negative = cytotoxicity, hits mostly cytotoxic; actives 0.93% (n = 130,000);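 note: 0% = DMSO and -100% = full killing by reference compound; nearly all actives have a fitted effect of over 55% in size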
#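 Cells: H1299 p53ts (A138V), 600/well, pre-incubated 16–30 h at 37C. Cpd up to 46 uM, 24 h, 32C. Readout: ATPlite luminescence, 20 min RT. Normalization: DMSO vs tamoxifen 100 uM. AC50 by Hill equation.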
# Imprint erasure – qHTS Assay for Compounds that Induce Erasure of Genomic Imprints | mouse ES Peg3-LacZ reporter, beta-gal luminescence, 40 h | Potency, µM (top dose mostly 60.7 µM), for the others: top-dose activity change, positive = activation, actives largely listed as activators | actives 0.02% (n = 110,000) | AID 1948, 2009
#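 Gelatin-coated wells received 300 freshly trypsinized female ES cells with a Peg3LacZ-Neo reporter on the maternal allele, then incubated 40 hours at 37C. BetaGlo was added for 5 minutes at room temperature before a single luminescence read.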
# Numbers without * were called inactive; ? = inconclusive; · = not tested or not shown; [ ] = another dose, or the depositor's remark. Calls come from the whole dose curve; as a rule, active = well fitted curve in the direction sought with a large enough effect; inconclusive = small, poorly fitted or top-dose-only effect, or another doubt; inactive = no such curve, though single readings can be large; an effect the other way counts as inactive or inconclusive. Potency is the fitted concentration of half-maximal effect.
SMILES,p53ts 39C kill,p53ts 32C tox,Imprint erasure
CC1(C)CC(=O)c2c(oc3c(Cl)cc(NS(=O)(=O)c4ccc(Br)cc4)cc23)C1,8.7%,-5.9%,-3.6%[10.9 µM]
CCOC(=O)c1ccc2ncc(C(=O)OCC)c(NCCN(C)C)c2c1,2.0%,-8.8%,-5.8%
COc1ccccc1C(=O)Nc1ccccn1,10µM*,10µM*,-78.6%
Cc1ccc(CSc2nc3cccnc3n2Cc2ccc(C(=O)NCc3ccco3)cc2)cc1,·,5.62µM*,·
COc1ccc(OC)c(NC(=O)CCc2nc(-c3ccc(C)cc3)no2)c1,-16.4%,1.6%,5.9%[10.9 µM]
COc1ccc(CNc2ncnc3c2cnn3-c2ccc(Cl)cc2)cc1,7.4%,5.5%,21.2%[10.9 µM]
COc1cc(Cl)c(C)cc1NC(=O)c1nn(-c2ccc(C)cc2)c(=O)n(C)c1=O,6.7%,0.7%,3.5%[10.9 µM]
Cc1cc(C)cc(C(=O)Nc2ccc(-c3nc4ncccc4o3)cc2)c1,10µM*,-22.0%,-6.3%[10.9 µM]
COC(=O)[C@@H]1C[C@@]2(O)[C@H](O)[C@H](O)[C@H](O)C[C@H]2N1Cc1ccc(N2CCN(C)CC2)cc1,-8.2%,10.8%,-4.7%
Cc1ccc(CNC(=O)c2ccc(NC(=O)c3nsc4ccccc34)cc2)cc1,-20.8%,-7.7%,-8.2%[10.9 µM]
Cc1ccc(CN2CCCn3nc(C(=O)NCCc4cccc(C)c4)cc3C2=O)cc1,-2.3%,3.9%,4.2%[10.9 µM]
CCOc1ccc(NC(=O)c2cnc(N3CCCC3)nc2C)cc1,-23.1%,-3.9%,10.7%[10.9 µM]
Cc1ccccc1NC(=O)Nc1ccc2nc(N3CCN(C)CC3)cc(C)c2c1,-0.3%,-14.3%,7.6%[10.9 µM]
COc1ccccc1N1CCN(c2ncnc3c2cnn3-c2cc(Cl)ccc2C)CC1,12.6µM*,?,-13.3%[10.9 µM]
CC(=O)c1ccc(S(=O)(=O)Nc2cccc(-c3ccc(N4CCCCC4)nn3)c2)cc1,5.01µM*,10µM*,-17.1%[10.9 µM]
O=C(Cn1c(=O)n(-c2ccccc2)c(=O)c2ccc(C(=O)NCc3ccc4c(c3)OCO4)cc21)Nc1ccc(Br)cc1,-25.9%,-0.9%,11.6%[10.9 µM]
CCOC(=O)c1ccccc1NC(=O)CSc1cn(CC(=O)N2CCOCC2)c2ccccc12,-6.9%,2.8%,4.1%[10.9 µM]
O=c1c(-c2cccs2)nc2cnc(N3CCNCC3)nc2n1-c1ccccc1,-17.5%,-22.2%,·
CC1CCN(c2oc(-c3ccc(COc4ccc(Cl)cc4)o3)nc2C#N)CC1,5.7%,-3.4%,18.2%[10.9 µM]
CC(C)CCN1C(=O)c2ccccc2CC1(C)C(=O)NC1CCCCC1 (centres undefined),-3.9%,7.8%,3.7%[10.9 µM]
CCOc1ccc(C(=O)CSc2nc3cc(C(=O)NC4CCCC4)ccc3c(=O)n2CC2CCCO2)cc1 (centres undefined),5.7%,3.0%,15.9%[10.9 µM]
CC(=O)N1CCc2cc(S(=O)(=O)C(C)CC(=O)Nc3ccc(Br)c(C)c3)ccc21 (centres undefined),?,-11.1%,17.1%[10.9 µM]
Cc1nn(-c2ccccc2)c2nc(C3CC3)cc(C(=O)Nc3cccc(F)c3)c12,-1.9%,11.3%,18.0%[10.9 µM]
Cc1c(Cl)cccc1-c1ccc(C(=O)Nc2ccc3oc(-c4cccnc4)nc3c2)o1,29.6%,-10.4%,-29.8%[10.9 µM]
CC(C)c1ccc(NC(=O)c2cn(C3CCCCC3)c(=O)c3c2c2ccccc2n3C)cc1,3.3%,12.5%,-10.6%[10.9 µM]
SMILES,p53ts 39C kill,p53ts 32C tox,Imprint erasure
CCc1ccc(C(=O)c2cn(CC(=O)Nc3cc(OC)cc(OC)c3)c3ccc(CC)cc3c2=O)cc1,12.6µM*,-4.8%,-19.7%[10.9 µM]
CNc1nc(-c2ccc(N(C)C)cc2)nc2ccccc12,10µM*,12.6µM*,-38.5%
Cc1cccc(OCC(=O)OCc2cc(=O)n3nc(C4CC4)sc3n2)c1,-13.3%,-0.6%,-10.0%[10.9 µM]
O=C(CSc1n[nH]c(-c2ccccc2)n1)NCCCc1ccccc1,-4.6%,-6.7%,-4.6%[10.9 µM]
Cc1ccc(C)c(CN2C(=O)C(=O)c3ccccc32)c1,-22.3%,15.4%,-21.6%[10.9 µM]
NS(=O)(=O)c1ccc(NC(=O)C2Cc3ccccc3N2C(=O)c2ccccc2)cc1 (centres undefined),6.6%,2.2%,-2.5%[10.9 µM]
Cc1ccnc(NC(c2cc(C)ccc2O)c2ccc3cccnc3c2O)c1 (centres undefined),12.6µM*,?,-13.5%[10.9 µM]
CCN(CCO)CCCC(C)Nc1ccnc2cc(Cl)ccc12 (centres undefined),0.6%,-5.8%,-8.1%
CCN(CC)c1ccc(NC(=O)c2ccco2)c(C)c1,2.7%,-0.7%,-21.7%
O=C(Nc1ccc(C(=O)N2CCCCC2)cc1)c1nsc2ccccc12,3.16µM*,3.16µM*,-69.0%[10.9 µM]
CCOC(=O)c1cnc2ccc(C)cc2c1Nc1ccc(N(CC)CC)cc1,12.6µM*,-6.7%,-12.9%[10.9 µM]
O=c1cc(-c2cccc(O)c2O)oc2ccccc12,10µM*,?,-61.8%
COc1ccc(C(=O)Nc2ccc(-c3nc4ncccc4o3)cc2)cc1,22.9%,0.9%,-10.8%[10.9 µM]
CCc1ccc(S(=O)(=O)Nc2cccc(-c3ccc(N4CCCCC4)nn3)c2)s1,15.8µM*,12.6µM*,-15.4%[10.9 µM]
Nc1cc(C2CCCC2)nn1-c1ccccc1,?,12.6µM*,-83.8%
Cc1cccc(N2CCN(CCNC(=O)Nc3ccc(Cl)cc3)CC2)c1C,?,?,-10.6%[10.9 µM]
Oc1c(CN2CCCCC2)cc(Br)c2cccnc12,10µM*,-23.0%,-26.9%
CCc1ccc(OC(=O)c2sc3ncn(Cc4cccc(F)c4)c(=O)c3c2C)cc1,4.5%,-1.5%,-4.4%[10.9 µM]
Cc1ccc(-n2ncc3c(NC4CCCCC4)ncnc32)cc1Cl,?,?,-8.0%[10.9 µM]
CCOC(=O)N/N=C1/C[C@@H](O)[C@@H](O)[C@@H]2[C@@H]3C(=O)N(Cc4ccccc4)C(=O)[C@H]3CC[C@@H]12,-11.1%[9.22 µM],-0.9%[9.22 µM],·
C=CCNC(=O)c1ccc(OC)cc1OC,-4.9%,-2.3%,-11.0%
C=CS(=O)(=O)c1ccc(Oc2ccc(S(=O)(=O)C=C)cc2)cc1,10µM*,-84.4%,-23.3%
Cc1cccc(-n2ncc3c(NC4CCCCC4)ncnc32)c1,15.8µM*,10µM*,-18.0%
COc1ccc(OC)c(NC(=O)C2CCN(S(=O)(=O)c3c(C)noc3/C=C/c3ccc(C)cc3)CC2)c1,-10.1%,-7.4%,-10.3%[10.9 µM]
CCOc1ccc(NC(=O)c2cccnc2C(=O)O)cc1,-24.9%,-17.1%,-13.3%
SMILES,p53ts 39C kill,p53ts 32C tox,Imprint erasure
CC1(C)Cc2c(sc(NC(=O)c3ccco3)c2C#N)CO1,12.6µM*,10µM*,-58.9%
Cc1ccccc1COC(=O)c1ccc(-c2nnn(Cc3ccccc3F)n2)cc1,21.9%,3.5%,-6.3%[10.9 µM]
O=c1c(-c2ccc(Cl)cc2)nc2cnc(N3CCNCC3)nc2n1CCc1ccccc1,?,?,-35.0%
CCOC(=O)c1c(S(=O)(=O)N2CCC(C(=O)Nc3cccc(C#N)c3)CC2)c(C)n(C)c1C,-8.6%,-3.6%,-5.7%[10.9 µM]
COC(=O)c1cccc(Nc2c(-c3ccc(SC)cc3)nc3nc[nH]n23)c1,-16.1%,1.8%,-8.8%[10.9 µM]
CCn1c(C(=O)N2CCC(C(=O)NCCc3ccc(OC)cc3OC)CC2)cc2sccc21,-26.2%,11.9%,-3.6%[10.9 µM]
O=C1Nc2ccccc2Oc2cc(Oc3ccccc3)ccc21,-3.3%,-11.8%,-0.9%[10.9 µM]
Clc1cccc(-n2ncc3c(NC4CCCCCC4)ncnc32)c1,-24.5%,1.5%,-19.0%[10.9 µM]
CCOc1ccc(NC(=O)c2ccccc2OC)cc1,3.98µM*,12.6µM*,-40.3%

# Compound activity deposited in PubChem BioAssay by National Center for Advancing Translational Sciences (NCATS).
